Bioassay records as filed in PubChem.
Shown are actives, neighbours in structure and some others; about 3% of the full set was active somewhere.
Tau ThT inhib = qHTS for Inhibitors of Tau Fibril Formation, Thioflavin T Binding. Microtubule-associated protein tau (Homo sapiens), P10636. recombinant tau K18 P301L, heparin-induced fibrillization, ThT fluorescence. Potency, µM (top dose mostly 57.4 µM), for inactives: at the highest dose activity, negative = inhibition, usual class: inhibitors. actives 2.1% (n = 270,000); note: nearly all actives have a fitted effect of over 55% in size
Target sequence (P10636 561-689 P618L limits assumed): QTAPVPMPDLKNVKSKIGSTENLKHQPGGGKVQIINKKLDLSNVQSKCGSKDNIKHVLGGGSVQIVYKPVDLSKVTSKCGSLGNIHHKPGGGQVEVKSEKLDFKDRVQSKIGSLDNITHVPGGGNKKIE
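Using a mix of unlabeled (15 uM) and Alexa 594-labeled (0.24 uM) tau K18 P301L, heparin-triggered fibrillization over 6 hr at 37 C was scored by ThT fluorescence.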
TexasRed fluor = Total Fluorescence Counterscreen for Inhibitors of the Interaction of Thyroid Hormone Receptor and Steroid Receptor Coregulator 2; Potency, µM (highest dose often 106 µM), for inactives: top-dose fluorescence change, negative = quenching; actives 0.29% (n = 280,000); TRb/SRC2 Texas Red total fluorescence interference; active = well fitted curve in either direction with a large enough effect; inconclusive = small, poorly fitted or top-dose-only effect
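Human TRβ ligand-binding domain (0.6 uM) and Texas Red SRC2 peptide (20 nM) in Tris buffer with 1 uM T3 and 5% DMSO were incubated with pinned compound for 5 hr at ambient temperature. Total fluorescence was computed as S + 2P (555/632 nm).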
Tau fibril FP = qHTS for Inhibitors of Tau Fibril Formation, Fluorescence Polarization; Microtubule-associated protein tau (Homo sapiens), P10636; K18 P301L tau heparin fibrillization, Alexa594 FP, 6 h; Potency, µM (doses to about 57.7 µM), inactives show top-dose activity, negative = inhibition, most hits filed as inhibitors; actives 0.39% (n = 280,000); AID 1468, 2008; note: nearly all actives have a fitted effect of over 55% in size
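Human tau K18 […] P301L fragment, 15 uM unlabeled plus 0.24 uM Alexa 594-labeled tau (final), with compound and 20 uM heparin in 100 mM sodium acetate pH 7; 6 hr at 37 C, then Alexa 594 FP read.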
TRb SRC2 PPI = qHTS for Inhibitors of the Interaction of Thyroid Hormone Receptor and Steroid Receptor Coregulator 2; actives 0.065% (n = 280,000); Thyroid hormone receptor beta (Homo sapiens), P10828; TRbeta-SRC2 peptide binding, fluorescence polarization; receptor liganded with 1 µM T3; Potency, µM (doses to about 106 µM), for inactives: top-dose activity change, negative = inhibition, most hits filed as inhibitors; AID 1469, 2008;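 note: plate controls were bound peptide for no effect and peptide without receptor for full effect; nearly all actives have a fitted effect of over 50% in size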
Target sequence (P10828 whole entry, looked up): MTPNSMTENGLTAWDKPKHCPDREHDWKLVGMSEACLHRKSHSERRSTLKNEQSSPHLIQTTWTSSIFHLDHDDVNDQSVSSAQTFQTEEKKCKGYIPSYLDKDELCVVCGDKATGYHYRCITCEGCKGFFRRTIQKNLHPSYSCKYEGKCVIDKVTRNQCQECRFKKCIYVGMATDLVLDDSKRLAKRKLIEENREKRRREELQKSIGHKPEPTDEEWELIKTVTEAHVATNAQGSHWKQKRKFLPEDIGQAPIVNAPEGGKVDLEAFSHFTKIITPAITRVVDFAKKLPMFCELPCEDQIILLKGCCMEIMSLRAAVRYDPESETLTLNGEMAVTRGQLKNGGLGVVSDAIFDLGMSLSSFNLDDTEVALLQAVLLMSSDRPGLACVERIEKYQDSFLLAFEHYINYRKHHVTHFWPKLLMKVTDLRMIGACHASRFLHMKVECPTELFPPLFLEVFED
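Binding of a 20-amino-acid Texas Red SRC2 peptide (20 nM) to TRb ligand-binding domain (0.6 uM) with agonist T3 at 1 uM was followed by fluorescence polarization after a 5 hr room-temperature incubation.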
Tau fluor cs = Counterscreen qHTS for Inhibitors of Tau Fibril Formation, Fluorescence Polarization | tau K18 P301L Alexa594 fluorescence, heparin fibrillization | Potency, µM (titrated, usually from 57.7 µM), for inactives: at the highest dose activity change, negative = decrease | actives 0.93% (n = 280,000); note: nearly all actives have a fitted effect of over 55% in size
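Human tau K18 P301L (15 uM unlabeled, 0.24 uM Alexa 594-labeled) in 100 mM sodium acetate pH 7 with 20 uM heparin, 6 hr at 37 C. ThT 30 uM added, 1 hr ambient; Alexa 594 FP and total fluorescence read at 555/632 nm.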
An asterisk follows results filed as active; ? = inconclusive; · = not tested or not shown; [ ] = remark or other dose. Unless noted, calls come from the whole dose curve; as a rule, active = well fitted curve in the direction sought with a large enough effect; inconclusive = small, poorly fitted or top-dose-only effect, or another doubt; inactive = no such curve, though single readings can be large; an effect the other way counts as inactive or inconclusive. Unless noted, % is set by controls: 0 for no effect and ±100 for the full control effect; potency is the fitted concentration of half-maximal effect.

SMILES	Tau ThT inhib	TexasRed fluor	Tau fibril FP	TRb SRC2 PPI	Tau fluor cs
CCC(C)N1C(=O)/C(=C/c2c(NCCCOC(C)C)nc3c(C)cccn3c2=O)SC1=S (stereo unspecified)	?	-1.5%	25.1µM*	-0.2%	0.8%
CC1(C)CCc2c([nH]c3ccccc3c2=O)O1	2.6%	0.0%	-7.1%	2.8%	8.4%
CCOC(=O)N1CCC(NC(=O)c2ccc3c(c2)N(Cc2ccc(Cl)cc2)C(=O)c2ccccc2S3=O)CC1 (stereo unspecified)	-2.0%	1.2%	0.3%	-1.8%	-9.8%
CCN(Cc1ccccc1)c1ccc(/C=N/NC(=O)c2cccc(S(=O)(=O)N3CCOCC3)c2)cc1	-8.9%	-1.0%	17.4%	-3.9%	-29.6%
Cc1c(Cl)cccc1Cl	·	-0.3%[201 µM]	·	-0.1%[201 µM]	·
Nc1ccccc1SC1CC(=O)N(c2ccc(Cl)c(Cl)c2)C1=O (stereo unspecified)	4.9%	-2.8%	28.2µM*	-3.5%	?
CCOC(=O)c1c(C)[nH]c(C)c1S(=O)(=O)N1CCC(C(=O)Nc2ccc(OCC)cc2)CC1	0.5%	0.4%	-2.3%	0.8%	-9.4%
CCCCOc1ccc(C(=O)Nc2ccc(N3CCN(C(=O)C(C)C)CC3)cc2)cc1	2µM*	-5.5%	-1.1%	1.1%	-26.1%
CC1CCC/C(=C\Nc2ccc(O)cc2)C1=O (stereo unspecified)	17.8µM*	12.9%	?	28.2µM*	?
C[n+]1ccc(/C=C/c2ccccc2O)c2ccccc21	?	-1.0%	-4.5%	-3.8%	-13.9%
COc1ccc(S(=O)(=O)N=C2C=C(C)C(=O)C(C)=C2)cc1	-23.7%	-3.3%	7.2%	-3.1%	-20.6%
CCOc1ccc2nc(Cl)c(C3CC(c4ccc(OC)cc4)=NN3S(C)(=O)=O)cc2c1 (stereo unspecified)	-8.4%	-54.1%[1.83 µM]	35.5µM*	-16.8%[1.83 µM]	?
O=[N+]([O-])c1ccc(O)c(/C=N/n2cnc3ccccc32)c1	?	-8.0%	5.3%	3.6%	-18.9%
COc1ccc(CCn2c(N)c(C(=O)NCc3ccco3)c3nc4ccccc4nc32)cc1	?	-3.6%	?	-1.4%	?
O=C(COc1ccc(Cl)cc1)Nc1nnc(S(=O)(=O)N2CCCCCC2)s1	?	?	10.1%	4.6%	-19.6%
O=C(Nc1ccc(N2CCCC2)c(Cl)c1)c1cccs1	?	-0.8%	10.8%	1.0%	15.8µM*[quencher]
COCCCNC(=O)c1c[nH]c2ccc(S(=O)(=O)N3CCc4ccccc43)cc2c1=O	9.8%	-1.3%	28.2µM*	3.3%	?
Fc1ccc(/C=C\c2nccc3c2[nH]c2ccccc23)cc1	?	-1.1%	4.9%	6.1%	?
Cc1cc(NC(=O)c2sc(Nc3ccc(F)c(Cl)c3)nc2N)no1	?	-5.0%	6.5%	0.7%	?
CCOc1ccc(/C=C2/SC(=O)NC2=S)cc1	3.16µM*	-6.4%	-4.3%	-4.2%	?
CCOc1ccc(-n2c(SCC(=O)N3CCOCC3)nc3c([nH]c4ccccc43)c2=O)cc1	7.3%	-25.6%	10.3%	4.5%	13.0%
CCOC(=O)c1sc(N2C(=O)c3oc4ccc(C)cc4c(=O)c3C2c2ccccc2F)nc1C (stereo unspecified)	-10.5%	2.4%	-2.6%	4.0%	-10.7%
COc1ccc(OC)c(C2CC(=O)N3CN(c4cccc(Cl)c4C)CSC3=C2C#N)c1 (stereo unspecified)	28.2µM*	-1.0%	31.6µM*	3.6%	?
Cc1ccc(C(=O)CSC2=C(C#N)C(c3ccco3)C3=C(CCCC3=O)N2)cc1 (stereo unspecified)	15.8µM*	2.6%	10.6%	3.6%	-29.5%
CCCC(=O)N1CCN(c2ccc(NC(=O)c3ccc([N+](=O)[O-])o3)cc2Cl)CC1	12.6µM*	-3.3%	?	-3.9%	-26.6%
SMILES	Tau ThT inhib	TexasRed fluor	Tau fibril FP	TRb SRC2 PPI	Tau fluor cs
COc1ccc(N2CCN(c3ncnc4c3[nH]c3ccccc34)CC2)cc1	?	-2.0%	4.4%	-19.6%	?
Cc1ccc(O)c(NC(=O)c2ccc(Br)c(S(=O)(=O)N3CCCCC3)c2)c1	-11.7%	?	-3.5%	-11.4%	12.6µM*[quencher]
O=S(=O)(Nc1cc(F)ccc1F)c1ccc2[nH]c3c(c2c1)CCCC3	-3.8%	2.6%	10.8%	2.0%	11.2µM*[quencher]
Oc1ccccc1C1Nc2cccc3cccc(c23)N1	7.0%	-2.2%	6.3%	0.8%	11.2%
CN(C)C1C(=O)C(C(N)=O)=C(O)[C@@]2(O)C(=O)C3=C(O)c4c(O)ccc(Cl)c4[C@@H](O)C3C[C@@H]12 (stereo partly specified)	?	0.4%	?	3.5%	?
CCOc1ccc(NC(=S)Nc2ccc(C)c([N+](=O)[O-])c2)cc1	?	0.1%	-4.3%	-5.3%	31.6µM*[quencher]
O=C(Nc1ccc(CN2CCOCC2)cc1)c1cc2ccccc2o1	-9.6%	-4.4%	-1.6%	-0.4%	-12.8%
CCOC(=O)c1c(/N=C/c2cc([N+](=O)[O-])ccc2O)sc(C)c1C	?	0.8%	11.5%	2.3%	?
CC(=O)c1ccc(N=Nc2ccc(N(C)C)cc2)cc1	1µM*	-2.8%	-7.4%	1.6%	-25.6%
COc1ccc(NS(=O)(=O)c2ccc3nc(COc4cccc5ccccc45)[nH]c3c2)cc1	-10.6%	-0.6%	22.4µM*	8.0%	10µM*[quencher]
CCCOC(=O)c1c(NC(=O)C(C)Sc2nc(-c3ccccc3)cc(C(F)(F)F)n2)sc(C(=O)N(C)C)c1C (stereo unspecified)	?	2.5%[11.2 µM]	-8.9%	-2.9%[11.2 µM]	-13.0%
Cc1ccc(Cl)cc1NC1=C/C(=N\S(=O)(=O)c2cccs2)c2ccccc2C1=O	4.47µM*	3.6%	-2.1%	-21.9%	?
Cc1ccc(NC2=C/C(=N\S(=O)(=O)c3cccs3)c3ccccc3C2=O)c(C)c1	?	-2.1%	2.0%	-26.9%	?
C=CCn1c(O)c(CN2CCCCC2)c(C)c(C#N)c1=O	25.1µM*	10.3%	?	-19.7%	-25.1%
CCN(CC)c1ccc(C(=C2C=CC(=[N+](CC)CC)C=C2)c2ccccc2)cc1	·	0.2%	·	-7.9%	·
Cc1ccc(CNC(=O)C2CCCN(S(=O)(=O)c3cccc4nsnc34)C2)cc1 (stereo unspecified)	3.1%	-0.1%	-11.9%	-0.9%	-7.6%
CCOc1ccc(NC(=O)Nc2ccc3nsnc3c2)cc1	14.1µM*	-5.2%	16.3%	-1.7%	12.6µM*[quencher]
CCOc1cc(C2Nc3cccc4cccc(c34)N2)ccc1O	6.31µM*	?	?	6.9%	5.01µM*[quencher]
COc1ccc(Cl)cc1NC(=O)c1c(NCc2sccc2C)sc2c1CCCC2	3.98µM*	-1.7%	?	3.6%	?
